We go through 34 compounds from PubChem BioAssay (NCATS).

The target of test [1] is Rap guanine nucleotide exchange factor 3 (Homo sapiens) (UniProt O95398). In words: Confirmatory qHTS for agonist of cAMP-regulated guanine nucleotide exchange factor 3 (EPAC1) (AID 1645881;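 note: EPAC1 catalysed release of BODIPY-GDP from Rap1B seen as fluorescence loss; 100% = effect of cAMP agonist control; nearly all actives have a fitted effect of over 75% in size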). (Quantitative high-throughput screening tests each substance at several concentrations.)
Rap guanine nucleotide exchange factor 3 (Homo sapiens), sequence (O95398 whole entry, looked up): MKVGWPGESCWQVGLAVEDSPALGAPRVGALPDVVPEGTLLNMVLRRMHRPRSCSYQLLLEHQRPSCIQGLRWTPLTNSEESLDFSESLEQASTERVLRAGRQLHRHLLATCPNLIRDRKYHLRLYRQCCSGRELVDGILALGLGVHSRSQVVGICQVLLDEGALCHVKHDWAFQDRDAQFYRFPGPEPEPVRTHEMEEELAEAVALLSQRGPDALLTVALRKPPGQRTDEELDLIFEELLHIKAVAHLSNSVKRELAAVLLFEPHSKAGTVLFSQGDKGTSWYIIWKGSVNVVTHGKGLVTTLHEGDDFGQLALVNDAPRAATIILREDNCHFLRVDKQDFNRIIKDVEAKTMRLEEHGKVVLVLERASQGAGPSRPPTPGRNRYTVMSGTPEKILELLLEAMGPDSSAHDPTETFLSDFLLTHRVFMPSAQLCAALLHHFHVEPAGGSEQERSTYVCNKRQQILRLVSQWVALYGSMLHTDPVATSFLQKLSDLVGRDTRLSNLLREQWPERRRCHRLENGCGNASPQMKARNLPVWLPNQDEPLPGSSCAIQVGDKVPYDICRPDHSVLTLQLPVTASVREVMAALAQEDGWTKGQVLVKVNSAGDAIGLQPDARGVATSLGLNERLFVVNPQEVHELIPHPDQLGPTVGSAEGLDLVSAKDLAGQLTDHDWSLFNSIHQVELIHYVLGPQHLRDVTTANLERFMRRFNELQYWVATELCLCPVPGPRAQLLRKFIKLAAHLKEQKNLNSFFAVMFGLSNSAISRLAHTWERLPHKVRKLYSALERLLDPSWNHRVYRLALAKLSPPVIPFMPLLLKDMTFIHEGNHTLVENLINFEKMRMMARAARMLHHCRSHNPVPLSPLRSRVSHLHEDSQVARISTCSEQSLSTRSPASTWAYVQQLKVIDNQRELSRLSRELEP
Test [2] addresses Rap guanine nucleotide exchange factor 4 (Homo sapiens) (UniProt Q8WZA2). Briefly: Confirmatory qHTS for agonist of cAMP-regulated guanine nucleotide exchange factor 4 (EPAC2) (AID 1645884).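 Note: nucleotide exchange releases bodipy-GDP from Rap1 and this lowers its fluorescence; % is set by controls: 0 for no effect and ±100 for the full control effect; nearly all actives have a fitted effect of over 65% in size.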
Test [3] shares this target. Briefly: Confirmatory qHTS for antagonist of cAMP-regulated guanine nucleotide exchange factor 4 (EPAC2) (AID 1645885). For activity change, negative = inhibition: % is set by controls: 0 for no effect and ±100 for the full control effect. Note: nearly all actives have a fitted effect of over 25% in size. Note: potency is the fitted concentration of half-maximal effect.
Test [4] concerns the target Rap guanine nucleotide exchange factor 3 (Homo sapiens) (UniProt O95398). Briefly: Counterscreen qHTS for antagonist of cAMP-regulated guanine nucleotide exchange factor 3 (EPAC1) (AID 1645888).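 Note: fluorescence loss as bound BODIPY-GDP is released from Rap1B; % of control where 0% means no effect.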 The procedure, abridged: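 Rap1B-BODIPY-GDP 250 nM + GDP 50 uM; cpds 7-pt, final 9.74 nM–152 uM (activator mode) or from 7.32 nM upwards (inhibitor mode); RT; FI 480/540 nm at 5 and 30 min, then ± cAMP, reread.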

SMILES strings stand for the structures. Inconclusive results are not listed. Unmarked numbers belong to inactive results. Calls of active or inactive are those of the source. Calls come from the whole dose curve; as a rule, active = well fitted curve in the direction sought with a large enough effect; inconclusive = small, poorly fitted or top-dose-only effect, or another doubt; inactive = no such curve, though single readings can be large; an effect the other way counts as inactive or inconclusive.

Rap guanine nucleotide exchange factor 4 (Homo sapiens), sequence (Q8WZA2 whole entry, looked up): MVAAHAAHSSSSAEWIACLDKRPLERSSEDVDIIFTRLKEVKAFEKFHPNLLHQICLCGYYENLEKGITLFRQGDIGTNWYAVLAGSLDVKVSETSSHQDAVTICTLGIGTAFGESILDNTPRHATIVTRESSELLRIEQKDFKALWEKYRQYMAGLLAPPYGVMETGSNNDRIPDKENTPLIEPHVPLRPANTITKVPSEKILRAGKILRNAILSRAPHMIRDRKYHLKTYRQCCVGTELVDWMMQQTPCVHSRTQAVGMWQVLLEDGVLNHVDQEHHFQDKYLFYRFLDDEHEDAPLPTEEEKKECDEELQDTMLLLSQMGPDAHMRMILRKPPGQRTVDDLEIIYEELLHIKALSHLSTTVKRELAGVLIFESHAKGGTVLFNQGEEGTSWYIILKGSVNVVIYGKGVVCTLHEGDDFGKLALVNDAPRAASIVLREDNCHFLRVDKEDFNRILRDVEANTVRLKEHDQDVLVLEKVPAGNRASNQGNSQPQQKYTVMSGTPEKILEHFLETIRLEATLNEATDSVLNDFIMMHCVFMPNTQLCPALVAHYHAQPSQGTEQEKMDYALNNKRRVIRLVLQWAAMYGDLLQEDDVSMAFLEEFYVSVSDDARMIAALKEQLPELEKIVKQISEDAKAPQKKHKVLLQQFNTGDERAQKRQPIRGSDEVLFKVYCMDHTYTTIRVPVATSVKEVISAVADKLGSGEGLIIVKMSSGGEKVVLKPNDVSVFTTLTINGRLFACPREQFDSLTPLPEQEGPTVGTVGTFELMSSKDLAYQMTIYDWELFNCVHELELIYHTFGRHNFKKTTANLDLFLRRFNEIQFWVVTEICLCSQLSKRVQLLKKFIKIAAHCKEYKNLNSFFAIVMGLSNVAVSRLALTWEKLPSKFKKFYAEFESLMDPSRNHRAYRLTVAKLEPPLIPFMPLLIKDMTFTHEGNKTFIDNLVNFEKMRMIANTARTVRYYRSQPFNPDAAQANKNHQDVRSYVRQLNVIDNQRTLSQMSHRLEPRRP

For `Cc1cccc(CN2Cc3cccc4c3[C@H](C=CC4)CC2=O)c1`, the Potency result in test [1] and in test [2] was “inactive” throughout. For the same compound, the Potency in test [3] is 44.1 µM (active).
For the compound `COC(=O)c1c(NC(=O)COC(=O)c2ccc(NC(=O)CC#N)cc2)sc2c1CCCCC2`, the Potency entry in test [1], in test [2] and in test [3] was “inactive” in each case.
Consider `Cc1ccc(O)c(-c2n[nH]c3c2C(c2ccccc2F)N(Cc2ccco2)C3=O)c1` (centres undefined), for which the Potency entry in test [1], in test [2] and in test [3] was “inactive” in each case.
Consider `CN(C)c1ccc(/C=C/c2cc[n+](C)c3ccccc23)cc1`, for which the Potency result in test [1] and in test [2] was “inactive” each time. Also, in test [3], the Potency was 49.4 µM (active).
As to `CC(C)Oc1cc(F)ccc1-c1cc(C(=O)Nc2ccc(C(C)C)cc2)[nH]n1`, the Potency result in test [1], in test [2] and in test [3] was “inactive” each time.
Regarding `CCOc1cc(-c2ccc(OC(=O)c3ccccc3)c(OC)c2)cc(=O)c2c(C)oc(C)c12`, the Potency result in test [1] and in test [2] was “inactive” in each case. Also, in test [3], the outcome was “inactive [at 12.7 µM]”.
For `O=C(Nc1cccc(NC(=O)c2cccs2)c1)c1ccc(Br)o1`, the Potency result in test [1], in test [2] and in test [3] was “inactive” in each case.
With `CC(=O)N1CCC[C@H]1C(=O)NCC1Cc2cc(-c3cccc(OC(F)(F)F)c3)ccc2O1` (some centres undefined), the Potency result in test [1] and in test [2] was “inactive” each time. The Potency in test [3] was 44.1 µM (active).
Consider `Cn1c(N)c(C(=O)COC(=O)CCCOc2ccc(Cl)cc2Cl)c(=O)n(C)c1=O`, for which the Potency entry in test [1] and in test [2] was “inactive” each time. The Potency in test [3] was 37.9 µM (active).
Turning to `Cc1cccc(N(C)S(=O)(=O)c2c[nH]c3ccc([N+](=O)[O-])cc23)c1`, the Potency result in test [1], in test [2] and in test [3] was “inactive” throughout.
Consider `Cc1cc(C)cc(OCC(=O)OCC(=O)NC2CCCCCCC2)c1`, for which the Potency result in test [1], in test [2] and in test [3] was “inactive” each time.
As to `COc1ccc(C(=O)CC2(O)C(=O)N(Cc3cccc(C(F)(F)F)c3)c3ccccc32)cc1` (centres undefined), the Potency result in test [1], in test [2] and in test [3] was “inactive” throughout.
Turning to `CCCC(=O)OC1CC(C)N(C(=O)c2ccccc2)c2ccc(C)cc21` (centres undefined), in test [1], the Potency result is “inactive”. In test [2], the activation was -2.84% [at 17.1 µM, percent relative to cAMP agonist control]. Further, the Potency in test [3] is 3.38 µM (active).
Take `O=C1NC[C@H](Cc2ccccc2)N(C[C@@H]2CCCN2C[C@H](Cc2ccc(O)cc2)N2C[C@H](Cc3ccc(O)cc3)N(CC3CCCCC3)C(=O)C2=O)C1=O`: the Potency entry in test [1] and in test [3] was “inactive” in each case. Also, in test [2], the activation is 15.7% [at 17.1 µM, percent relative to cAMP agonist control].
`C[C@@H]1CN([C@@H](C)CO)C(=O)c2ccccc2-c2ccccc2CO[C@@H]1CN(C)S(=O)(=O)c1ccc(C(F)(F)F)cc1`: the Potency entry in test [1] and in test [3] was “inactive” in each case. The activation in test [2] is 1.26% [at 17.1 µM, percent relative to cAMP agonist control].
As to `COc1ccc(S(=O)(=O)/N=C2/NC(=O)/C(=C\c3cc(OC)c(OC)cc3[N+](=O)[O-])S2)cc1`, the Potency result in test [1] and in test [3] was “inactive” each time. Further, the activation in test [2] is 0% [at 17.1 µM, percent relative to cAMP agonist control].
As to `Cn1c(SCC(=O)c2ccc3c(c2)Cc2ccccc2-3)nnc1-c1ccccc1`, the Potency result in test [1] and in test [3] was “inactive” throughout. Besides, in test [2], the activation was 0% [at 17.1 µM, percent relative to cAMP agonist control].
For `Brc1cc2c(cc1CSc1ncccn1)OCO2`, the Potency result in test [1] and in test [3] was “inactive” in each case. Besides, the activation in test [2] was -6.54% [at 17.1 µM, percent relative to cAMP agonist control].
Turning to `CC(NC(=O)/C(C#N)=C/c1ccc([N+](=O)[O-])o1)c1ccccc1` (centres undefined), the Potency entry in test [1] and in test [3] was “inactive” in each case. Also, the activation in test [2] was 5.83% [at 17.1 µM, percent relative to cAMP agonist control].
Turning to `CN(C)S(=O)(=O)N(CC(=O)NCCSc1ccc(Cl)cc1)c1ccccc1`, the Potency entry in test [1], in test [2] and in test [3] was “inactive” in each case.
As for `COc1cc(S(=O)(=O)NC2CCCCC2C)ccc1Cl` (centres undefined), the Potency entry in test [1], in test [2] and in test [3] was “inactive” throughout.
As for `Cc1cccc(NC(=O)CSCC(=O)Nc2cccc(S(=O)(=O)N3CCCCCC3)c2)c1`, the Potency entry in test [1] and in test [3] was “inactive” throughout. Further, the activation in test [2] is 8.94% [at 17.1 µM, percent relative to cAMP agonist control].
For `Cc1ccc(NCc2nc3ccccc3n2CCOc2ccccc2)cc1`, the Potency result in test [1], in test [2] and in test [3] was “inactive” each time.
For the compound `O=C1CCCC2=C1CC(C(=O)OCc1ccccc1)C(=O)N2Cc1ccccc1` (centres undefined), the Potency result in test [1] and in test [3] was “inactive” in each case. In test [2], the activation was 0% [at 17.1 µM, percent relative to cAMP agonist control].
With `C/C(=N\Nc1ccc([N+](=O)[O-])cc1)c1ccc(O)cc1`, the Potency entry in test [1] and in test [2] was “inactive” in each case. The Potency in test [3] is 26.9 µM (active).
`CCCCC[C@H]1CN(Cc2ccccc2)C(=O)[C@@H]1CC(=O)NCc1ccc(OC)cc1`: the Potency result in test [1] and in test [2] was “inactive” in each case. Also, the Potency in test [3] is 44.1 µM (active).
Regarding `COC(=O)c1ccc(CSc2nc3scc(-c4cccs4)c3c(=O)[nH]2)o1`, the Potency result in test [1], in test [2] and in test [3] was “inactive” in each case.
Take `CCN(CC)c1ccccc1/C=C/[n+]1ccc(CCCCI)c2ccccc21`: the Potency entry in test [1] and in test [2] was “inactive” throughout. In test [3], the Potency was 49.4 µM (active).
With `CSc1cccc(N2CC(C(=O)Nc3cccc(S(=O)(=O)N4CCCC4)c3)CC2=O)c1` (centres undefined), the Potency entry in test [1] and in test [3] was “inactive” throughout. In test [2], the activation is 4.48% [at 17.1 µM, percent relative to cAMP agonist control].
As for `C#CCN(Cc1nc(N2CCOCC2)c2ccc(Cl)cc2n1)Cc1ccco1`, the Potency result in test [1] and in test [2] was “inactive” each time. In addition, the Potency in test [3] is 17.5 µM (active).
Regarding `Cc1ccc(C2c3c(-c4cc(C)ccc4O)n[nH]c3C(=O)N2Cc2ccco2)cc1` (centres undefined), the Potency result in test [1] and in test [2] was “inactive” in each case. Also, the outcome in test [3] was “inactive [at 12.7 µM]”.
Take `N#C/C(=C/C1=C(N2CCOCC2)C(=C/c2cccc([N+](=O)[O-])c2)/CC1)C(=O)Nc1ccccc1F`: the Potency result in test [1] and in test [3] was “inactive” in each case. For the same compound, in test [2], the activation is 1.67% [at 17.1 µM, percent relative to cAMP agonist control]. Moreover, the activity change, negative = inhibition in test [4] was -3.26% [at 30.8 µM].
`O=C(N/N=C/c1ccc(Sc2ccccn2)o1)c1cc2ccccc2cc1O`: the Potency entry in test [1], in test [2], in test [3] and in test [4] was “inactive” throughout.
Take `COC(=O)c1ccc2c(=O)n(CCCCCC(=O)N3CCN(c4cc(C)ccc4C)CC3)c(=O)[nH]c2c1`: the Potency entry in test [1], in test [2] and in test [3] was “inactive” each time.
